Columns and labels:
Format in all cases: functional
[1] = target: Solute carrier family 2, facilitated glucose transporter member 1 (Homo sapiens) (UniProt P11166); experiment: ST_JUDE_LEISH: Cytotoxicity at 2uM final concentration against transgenic Leishmania Mexicana promastigotes LmGLUT1 that are glucose transport deficient and complemented with the human glucose transporter GLUT1. Activity is measured by DNA content using SYBR green in vitro
[2] = target: Hexose transporter 1 (Plasmodium falciparum) (UniProt O97467); experiment: ST_JUDE_LEISH: Cytotoxicity at 2uM final concentration against transgenic Leishmania Mexicana promastigotes LmPfHT that are glucose transport deficient and complemented with the Plasmodium falciparum hexose transporter. Activity is measured by DNA content using SYBR green in vitro
[3] = target: Glucose transporter (Leishmania mexicana) (UniProt O61059); experiment: ST_JUDE_LEISH: Cytotoxicity at 2uM final concentration against transgenic Leishmania Mexicana promastigotes LmGT2 that are glucose transport deficient and complemented with the L. Mexicana glucose transporter 2. Activity is measured by DNA content using SYBR green in vitro

Chain of Solute carrier family 2, facilitated glucose transporter member 1 (Homo sapiens) (P11166 whole entry): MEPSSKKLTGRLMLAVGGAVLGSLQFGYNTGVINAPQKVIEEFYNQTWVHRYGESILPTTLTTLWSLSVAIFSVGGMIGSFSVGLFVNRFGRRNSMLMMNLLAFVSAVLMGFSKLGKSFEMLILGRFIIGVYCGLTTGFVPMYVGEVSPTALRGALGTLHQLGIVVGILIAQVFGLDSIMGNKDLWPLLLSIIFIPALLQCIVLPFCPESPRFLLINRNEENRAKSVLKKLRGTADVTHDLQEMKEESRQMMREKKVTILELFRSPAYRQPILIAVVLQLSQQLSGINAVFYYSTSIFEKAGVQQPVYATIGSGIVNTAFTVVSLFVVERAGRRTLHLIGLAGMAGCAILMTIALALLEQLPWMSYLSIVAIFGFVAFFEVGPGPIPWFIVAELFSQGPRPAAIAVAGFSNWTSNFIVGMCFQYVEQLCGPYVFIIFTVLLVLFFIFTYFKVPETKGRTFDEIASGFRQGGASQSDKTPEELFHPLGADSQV

SMILES	inhibition [1]	inhibition [2]	inhibition [3]
CCn1c(-c2ccccc2)cc2nnc3ccccc3c21	6.68%	5.32%	5.02%
COc1cc(F)c2ncc(Cl)c([C@@H](O)CN3CCC(NCc4ccc5c(n4)NC(=O)CO5)CC3)c2c1	6.57%	3.3%	2.71%
CCS[C@@H]1O[C@H](COC(=O)c2ccccc2)[C@H](OC(=O)c2ccccc2)[C@H](OC(=O)c2ccccc2)[C@H]1OC(=O)c1ccccc1	1.02%	4.06%	2.02%
COc1ccc(CNCc2ccc(-c3ccc(-c4nc5cc(C(F)(F)F)ccc5[nH]4)s3)cc2)cc1	3.27%	1.92%	2.4%
Clc1cc(Nc2ncnc3sc(C#C[C@H]4CCCN4)cc23)ccc1OCc1cccnc1Cl	3.83%	4.71%	3.35%
Nc1nc(N)c2c(ccc3c2ccn3Cc2ccc(-c3ccccc3)cc2)n1	113%	113%	113%
O=C(NC1CCCCC1)N(Cc1ccccc1-c1ccc(CNCCc2ccccc2)cc1)C1CCN(Cc2ccccc2)CC1	4.39%	3.18%	-0.58%
CN1CCCc2ccc(NC(=O)c3cc(-c4ccc(Cl)cc4)cs3)cc2C1	1.97%	4.89%	1.2%
COc1ccccc1/C=C/C(=O)NCCC1CCN(CCCCCNC(=O)/C=C/c2ccc(Cl)c(Cl)c2)CC1	16.2%	13%	12.2%
CCCCCCCc1c2c(C)c(C(=O)OCC)nc-2cc2n1CC(C)=C2C	3.56%	2.2%	3.09%
Cc1cc(C(=O)Nc2ccc3c(c2)CCN3C2CCN(Cc3cc(F)cc(F)c3F)C2)no1 (configuration not stated)	-0.31%	1.36%	5.53%
O=C(Nc1cccc(-c2nn3ncccc3c2-c2ccnc(Nc3cccnc3)n2)c1)c1c(F)cccc1F	1.51%	3.78%	2.21%
CCN(CC)CCN(Cc1ccc(-c2ccc(C#N)cc2)cc1)C(=O)Cn1c(CCc2cccc(F)c2F)nc(=O)c2ccccc21	2.37%	0.54%	3%
CCn1c(-c2nonc2N)nc2c(-c3cccc(NC(=O)NC45CC6CC(CC(C6)C4)C5)c3)ncc(OCCCN)c21	2.53%	1.83%	2.53%
CC(C)COc1ccc(Cl)cc1Cc1nc(-c2nc3ccc(CN4CCN(C)CC4)cc3[nH]2)co1	8.24%	7.62%	7.58%
NC(=O)c1cnc2cc(-c3ccoc3)ccc2c1Nc1ccc(NC(=O)Nc2ccccc2Cl)cc1	2.28%	0.16%	-3.01%
O=C1CCCN1CCCNCc1cccc(-c2ccc(-c3nc4ccccc4[nH]3)s2)c1	-0.73%	0.07%	-0.46%

SMILES	inhibition [1]	inhibition [2]	inhibition [3]
COc1cc2nc(N(C)CC3COc4ccccc4O3)nc(N)c2cc1OC (configuration not stated)	3.64%	1.69%	-0.97%
CCOc1cc(C(=O)NC2CC(C)(C)N(C)C(C)(C)C2)ccc1-c1nc2cc(Cl)c(Cl)cc2[nH]1	5.59%	12.6%	7.12%
COc1ccccc1Oc1c(N(C)S(=O)(=O)c2ccc(C(C)C)cc2)nc(C(F)(F)F)nc1N(C)S(=O)(=O)c1ccc(C(C)C)cc1	0.63%	1.97%	1%
COc1ccc2nccc(N(C)CC3(O)CCN(CCc4ccc5c(c4)NC(=O)CS5)CC3)c2n1	6.99%	6.89%	6.32%
CCCCN(CCCC)CCOc1cc2c(cc1OC)CCN2C(=O)/C=C/c1ccccc1Cl	1.13%	1.58%	-0.32%
Cc1cccc2nc(-c3ccc(-c4ccc(NC(=O)Nc5ccc(F)c(F)c5F)cc4)cc3)[nH]c12	8.48%	8.02%	7.14%
Cc1cccc2nc(-c3ccc(-c4cccc(NC(=O)Nc5ccc(Cl)cc5)c4)s3)[nH]c12	3.96%	3.55%	3.01%
CC(C)CCCC(C)(C)NC[C@@H](O)[C@H](Cc1ccccc1)NC(=O)c1cccc(OCC2CC2)c1	1.19%	1.25%	1.85%
CNS(=O)(=O)c1ccc2c(c1)nc(C1CCN(CC3CCC(NC(=O)/C=C/c4ccc(Cl)c(Cl)c4)CC3)CC1)n2C (configuration not stated)	11.9%	10.9%	3.47%
O=C(NOCc1ccccc1)c1cc(Cl)ccc1O	2.44%	3.78%	2.15%
Cc1noc(-c2ccc3c(c2)CCN(CCC2CCC(NC(=O)/C=C/c4ccc(F)cc4)CC2)CC3)n1 (configuration not stated)	0.93%	-1.07%	-0.23%
COc1cc2nc(N3CCN(C(=O)c4c(Cl)nsc4-c4ccccc4Cl)CC3)nc(N)c2cc1OC	10.5%	8.35%	5.08%
Cc1cccc2nc(-c3ccc(-c4cccc(NC(=O)Nc5ccc(F)c(F)c5F)c4)cc3)[nH]c12	2.29%	3.05%	0.59%
O=C1SC(=Cc2ccc(O)c(O)c2)C(=O)N1c1ccccc1	2.29%	2.56%	0.86%
COc1cc(Cc2cnc(NCCN3CCNCC3)nc2N)ccc1OCc1ccc(C(F)(F)F)cc1	3.49%	4.49%	6.93%
O=C(Nc1ccc(Cl)c(Cl)c1)Nc1ccc2nccc(N3CCNCC3)c2c1	-0.16%	0.06%	0.13%
COc1ccc2c(c1)nc(CNC(=N)N)n2Cc1ccc(Cl)cc1	1.63%	1.08%	1.85%
